Many of the other results were omitted from the sample, so hits are more common in it than they were.
HT1080 IDH1KD tx – toxicity to HT-1080 IDH1 knockdown cells (counter line); HT-1080 IDH1 knockdown viability, ATP luminescence, 48 h; Potency, µM (series often up to 46.1 µM), for inactives: at the highest dose activity, negative = toxicity, hits mostly cytotoxic; AID 686971; 360,000 compounds, 2% hits;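 further: potency means the concentration at half of the fitted maximal effect; 0% = DMSO wells and -100% = cell-free medium wells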
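% activity derives from luminescence (CellTiter-Glo), normalised to DMSO and no-cell wells. HT-1080-IDH1KD cells, 750/well, had 48 h compound exposure at 37 °C.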
IL-1B inflam inh – blocks inflammasome-driven IL-1 beta release. THP-1 LPS/ATP IL-1B secretion, AlphaLISA, 16 h; active compounds read low. activity change, % at 57.5 µM. 360,000 compounds, 4.7% hits; in the data active means activity change below about -50%; inconclusive means mostly about -30% to -49%
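Secreted IL-1B measured by AlphaLISA bead assay after 16 h compound exposure of THP-1 cells; compounds (final up to 57.5 uM) added 1 h before LPS (250 ng/mL) and ATP (1.25 mM) stimulation; lower signal means less secretion.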
HT1080-NT tox – kills 2HG-producing HT-1080-NT fibrosarcoma cells; HT-1080-NT fibrosarcoma viability, CellTiter-Glo ATP luminescence, 48 h; AID 686970; Potency, µM (titrated, usually from 46.1 µM), for the others: at the top dose activity, negative = less viability, hits mostly cytotoxic; 360,000 compounds, 1.6% hits;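 further: NT is the 2HG producing partner of a matched IDH1 knockdown line; potency means the concentration at half of the fitted maximal effect; 0% = DMSO-treated cells and -100% = media-only wells without cells; nearly all actives have a fitted effect of over 55% in size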
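HT-1080-NT; 750 cells/well; 5% FBS RPMI; 48 h compound, 37 degrees C; CellTiter-Glo luminescence; curve fitting and curve-class assignment.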
DT40 TDP1 CPT – growth inhibition of DT40 Tdp1-/-;hTDP1 cells with camptothecin (screen for TDP1 inhibitors); 420,000 compounds, 12% hits; Potency, µM (series often up to 46.2 µM), for the others: top-dose activity change, negative = growth inhibition, hits mostly inhibitors; chicken DT40 Tdp1-/-;hTDP1 cells + 20 nM CPT, ATP luminescence, 48 h; further: potency means the concentration at half of the fitted maximal effect; nearly all actives have a fitted effect of over 55% in size
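Cell growth measured by CellTiter-Glo luminescence after a minimum 48 h, 37 C compound exposure with 20 nM CPT in Tdp1-knockout DT40 cells stably expressing hTDP1, seeded 400/well; qHTS titration format.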
TDP1 cell noCPT – qHTS for Inhibitors of human tyrosyl-DNA phosphodiesterase 1 (TDP1): qHTS in cells in absence of CPT. DT40 Tdp1-/- hTDP1 cells, no CPT, ATP luminescence, 48 h. Potency, µM (highest dose often 46.2 µM), without a hit: top-dose activity change, negative = growth inhibition, actives largely listed as inhibitors. 420,000 compounds, 15% hits. AID 686978, 2013; further: potency means the concentration at half of the fitted maximal effect; nearly all actives have a fitted effect of over 55% in size
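Chicken DT40 Tdp1-/- cells stably complemented with human TDP1 were seeded at 400 cells/well with DMSO in place of 20 nM camptothecin. After compound pinning, cells grew at least 48 hr at 37 °C; viability read by CellTiter-Glo luminescence.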
12-LOX inh – blocks human arachidonate 12S-lipoxygenase; P18054; purified 12hLO, xylenol orange hydroperoxide absorbance; Potency, µM (titrated, usually from 108 µM), without a hit: top-dose activity change, negative = inhibition, usual class: inhibitors; 580,000 compounds, 1.1% hits; further: potency means the concentration at half of the fitted maximal effect
Target sequence (P18054 whole entry, looked up): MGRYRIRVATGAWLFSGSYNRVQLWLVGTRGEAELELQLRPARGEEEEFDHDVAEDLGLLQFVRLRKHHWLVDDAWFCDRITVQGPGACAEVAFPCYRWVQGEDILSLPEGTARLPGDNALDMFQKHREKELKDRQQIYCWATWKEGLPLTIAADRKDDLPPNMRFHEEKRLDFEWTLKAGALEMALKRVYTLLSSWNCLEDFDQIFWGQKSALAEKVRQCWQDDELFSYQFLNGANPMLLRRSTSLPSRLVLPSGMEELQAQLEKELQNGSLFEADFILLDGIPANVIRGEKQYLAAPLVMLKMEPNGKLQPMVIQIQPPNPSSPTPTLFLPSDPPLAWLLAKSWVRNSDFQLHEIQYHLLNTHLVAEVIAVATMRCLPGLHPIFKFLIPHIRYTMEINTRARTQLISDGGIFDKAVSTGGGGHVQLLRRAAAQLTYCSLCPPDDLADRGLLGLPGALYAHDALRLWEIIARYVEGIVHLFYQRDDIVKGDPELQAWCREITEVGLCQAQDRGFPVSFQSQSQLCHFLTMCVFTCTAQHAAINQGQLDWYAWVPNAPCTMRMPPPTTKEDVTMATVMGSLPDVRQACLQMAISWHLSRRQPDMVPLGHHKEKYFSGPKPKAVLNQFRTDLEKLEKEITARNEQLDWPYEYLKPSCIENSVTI
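Purified human 12hLO at 150 nM in 25 mM Hepes, 0.01% Triton X-100, pH 7.0, preincubated 15 min at room temperature with compound. Reaction started with 40 uM arachidonic acid, 30 min at room temperature. Hydroperoxide measured by Fe-xylenol orange, 573/405 nm absorbance ratio.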
Starred values were filed as active, the others as inactive; [ ] = remark or other dose. Unless noted, the call rests on the fitted dose curve; in most records, active means well fitted curve in the direction sought with a large enough effect; inconclusive means small, poorly fitted or top-dose-only effect, or another doubt; inactive means no such curve, though single readings can be large; an effect the other way counts as inactive or inconclusive. Unless noted, on the % scale 0 is the no-effect control and ±100 the full control effect.

`Cc1cccc(C)c1Cn1c(C)c(C(=O)NCc2ccc([N+](=O)[O-])cc2)sc1=O` gave HT1080 IDH1KD tx inconclusive, IL-1B inflam inh 0.0, HT1080-NT tox inconclusive, DT40 TDP1 CPT inconclusive, TDP1 cell noCPT 23.1µM* and 12-LOX inh 11.4%.
C=CCC[C@@H](Cc1ccc(F)cc1)C(=O)OC[C@@H]1CCCN1C(=O)[C@@H](CC=C)CC(=O)N[C@@H](CO)Cc1ccccc1 was read as HT1080 IDH1KD tx -1.0%, IL-1B inflam inh inconclusive, HT1080-NT tox -25.7%, DT40 TDP1 CPT 14.6µM*, TDP1 cell noCPT 16.4µM* and 12-LOX inh inconclusive.
O=C(N/N=C/c1ccc(Cl)cc1Cl)c1cccc(N2CCCC2=O)c1 was read as HT1080 IDH1KD tx -8.1%, IL-1B inflam inh inconclusive, HT1080-NT tox -4.2%, DT40 TDP1 CPT -27.0%, TDP1 cell noCPT -22.6% and 12-LOX inh 6.0%.
COc1ccc(CCNc2oc(COc3ccc(Br)cc3)nc2C#N)cc1OC was read as HT1080 IDH1KD tx -19.4%, IL-1B inflam inh -0.6, HT1080-NT tox -12.9%, DT40 TDP1 CPT 18.4µM*, TDP1 cell noCPT 20.6µM* and 12-LOX inh 371.8%.
`O=C(NCc1ccccn1)c1c(-c2ccccc2)sc2ccccc12` gave HT1080 IDH1KD tx 2.6%, IL-1B inflam inh 81.0, HT1080-NT tox 0.0%, DT40 TDP1 CPT 23.1µM*, TDP1 cell noCPT inconclusive and 12-LOX inh -2.4%.
Screening Cc1cccc(N=Cc2[nH]c3ccc(Br)c(Cl)c3c2O)c1 returned HT1080 IDH1KD tx -0.6%, IL-1B inflam inh 43.4, HT1080-NT tox inconclusive, DT40 TDP1 CPT 25.9µM*, TDP1 cell noCPT inconclusive and 12-LOX inh inconclusive.
For COc1ccc2cc(-c3nc(-c4nonc4N)no3)c(=O)oc2c1 the results were 12-LOX inh -19.2%.
For Cc1cccc(CNC(=O)c2oc3c(c2C)-c2nn(Cc4cccc(Cl)c4)cc2CC3)c1 the results were DT40 TDP1 CPT inconclusive, TDP1 cell noCPT 29.1µM* and 12-LOX inh 0.0%.
For Cc1ccc(/C=c2/sc3nnc(-c4ccccc4Cl)n3c2=O)o1 the results were HT1080 IDH1KD tx 0.7%, IL-1B inflam inh 0.1, HT1080-NT tox 7.3%, DT40 TDP1 CPT inconclusive, TDP1 cell noCPT 11.6µM* and 12-LOX inh inconclusive.
`CCC(C)n1ncn(-c2ccc(N3CCN(c4ccc(OCC5COC(Cn6cncn6)(c6ccc(Cl)cc6Cl)O5)cc4)CC3)cc2)c1=O` (stereo not drawn) gave HT1080 IDH1KD tx inconclusive, IL-1B inflam inh 129.4, HT1080-NT tox inconclusive, DT40 TDP1 CPT 2.59µM*, TDP1 cell noCPT 2.31µM* and 12-LOX inh -4.3%.
CCc1ccc(-c2nc(SCc3nc4cc(S(=O)(=O)N(C)C)ccc4n3CC)n[nH]2)cc1 was read as 12-LOX inh 7.2%.
For Cc1ccc2sc(N(Cc3cccnc3)C(=O)c3ccc(S(=O)(=O)N(C)C)cc3)nc2c1C the results were 12-LOX inh 4.1%.
Screening CC(C)(C)c1ccc(/C=C/C(=O)c2ccc(NC3=NCCCS3)cc2)cc1 returned HT1080 IDH1KD tx inconclusive, IL-1B inflam inh -100.3*, HT1080-NT tox inconclusive, DT40 TDP1 CPT 23.1µM*, TDP1 cell noCPT inconclusive and 12-LOX inh -23.7%.
`CN(Cc1ccccc1Cl)C(=O)C1CC(=O)N(c2ccc3c(c2)OCCO3)C1` (stereo not drawn) gave HT1080 IDH1KD tx 0.2%, IL-1B inflam inh 0.0, HT1080-NT tox -0.9%, DT40 TDP1 CPT inconclusive, TDP1 cell noCPT -22.3% and 12-LOX inh inconclusive.
For O=C(/C=C/c1ccccc1)c1c[nH]c2ccccc12 the results were HT1080 IDH1KD tx 0.3%, IL-1B inflam inh inconclusive, HT1080-NT tox -0.8%, DT40 TDP1 CPT -20.1%, TDP1 cell noCPT -0.9% and 12-LOX inh 0.0%.
`CO[C@H]1C(=O)N(C2CCN(S(=O)(=O)c3cccnc3)CC2)[C@H]1c1ccncc1` gave 12-LOX inh 9.0%.
For Oc1cccc(/C=N/N2CCN(C3c4ccccc4-c4ccccc43)CC2)c1 the results were HT1080 IDH1KD tx 23.1µM*, IL-1B inflam inh -56.7*, HT1080-NT tox inconclusive, DT40 TDP1 CPT inconclusive, TDP1 cell noCPT inconclusive and 12-LOX inh -16.1%.
`CSc1ccc(CNc2ncc(-c3cccc([N+](=O)[O-])c3)n2C)cc1` gave HT1080 IDH1KD tx -0.6%, IL-1B inflam inh inconclusive, HT1080-NT tox -8.1%, DT40 TDP1 CPT 16.4µM*, TDP1 cell noCPT 23.1µM* and 12-LOX inh 0.708µM*.
For O=C(NCc1ccccc1Cl)c1ccc(CS(=O)(=O)c2ccccc2)o1 the results were HT1080 IDH1KD tx 2.2%, IL-1B inflam inh -14.3, HT1080-NT tox 3.0%, DT40 TDP1 CPT -15.8%, TDP1 cell noCPT -22.8% and 12-LOX inh -8.5%.
Screening CC(C)N(Cc1nc(-c2ccccc2)no1)C(=O)c1ccc([N+](=O)[O-])cc1 returned HT1080 IDH1KD tx -8.2%, IL-1B inflam inh -11.9, HT1080-NT tox -14.2%, DT40 TDP1 CPT 4.61µM*, TDP1 cell noCPT 5.17µM* and 12-LOX inh -13.8%.
CNC(=O)[C@@H](C1CCCCC1)N1CCC[C@H]1C(=O)N1CCC1 was read as 12-LOX inh 4.0%[176 µM].
For COc1ccc(OC)c(CN2CCN(C(=O)c3cccc(S(=O)(=O)Nc4ccc(C)cc4)c3)CC2)c1 the results were HT1080 IDH1KD tx -11.1%, IL-1B inflam inh -53.2*, HT1080-NT tox -2.9%, DT40 TDP1 CPT 25.9µM*, TDP1 cell noCPT inconclusive and 12-LOX inh inconclusive.
`Cn1c(=O)c2c(nc(N3CCCCCC3)n2Cc2cccc(Br)c2)n(C)c1=O` gave 12-LOX inh 7.7%.
Screening CC(C)CCC(=O)N[C@@H]1CN(Cc2ccncc2)C[C@H]1CN(C)C returned 12-LOX inh 69.0%.
For O=C(Nc1cccc(Cl)c1)c1nc[nH]c1C(=O)NCCN(CCNC(=O)c1[nH]cnc1C(=O)Nc1cccc(Cl)c1)CCNC(=O)c1[nH]cnc1C(=O)Nc1cccc(Cl)c1 the results were HT1080 IDH1KD tx 13.9%, IL-1B inflam inh 4.2, HT1080-NT tox inconclusive, DT40 TDP1 CPT inconclusive, TDP1 cell noCPT inconclusive and 12-LOX inh -10.6%.
`COc1ccc(OC)c(CN2CCN(C(=O)c3ccc(S(=O)(=O)N4CCCCCC4)cc3)CC2)c1` gave HT1080 IDH1KD tx -9.3%, IL-1B inflam inh inconclusive, HT1080-NT tox -8.0%, DT40 TDP1 CPT inconclusive, TDP1 cell noCPT 20.6µM* and 12-LOX inh -14.0%.
Screening CCC(=O)N1CCc2cc(S(=O)(=O)N(CC)c3cccc(C)c3)ccc21 returned HT1080 IDH1KD tx -19.9%, IL-1B inflam inh -1.6, HT1080-NT tox -8.9%, DT40 TDP1 CPT inconclusive, TDP1 cell noCPT inconclusive and 12-LOX inh 0.0%.

Screens (PubChem)
